{
  "source": "PubChem BioAssay (NCI)",
  "note": "The panel holds about 83,000 compounds, 20% with a hit somewhere; the sample as a whole holds those more often.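 Interpretation: 100, growth as untreated; towards 0, rising growth inhibition; 0, no net growth; 0 to -100, cell death. Compounds scoring below 10 were considered active.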 A number with no mark means an inactive call. Activity calls are given as the source filed them.",
  "data": [
    {"test_system": "HL-60(TB) leukemia", "experiment": "NCI-60 one-dose screen, 48 h (100 = growth as untreated, 0 = no growth, -100 = all killed)", "settings": "10 µM unless noted", "values": [
      {"smiles": "CC12CCC(/C(=C/NNc3ccc([N+](=O)[O-])cc3[N+](=O)[O-])C1=O)C2(C)C", "note": "(stereo unspecified)", "growth": "110%"},
      {"smiles": "CN1C(=O)N(C)C2Nn3c(s/c(=C\\c4ccccc4)c3=O)=NC21", "note": "(stereo unspecified)", "growth": "95.2%"},
      {"smiles": "CC(C)[N+]1(C)C2CC[C@@H]1CC(OC(=O)C(CO)c1ccccc1)C2", "note": "(stereo partly specified)", "growth": "107%"},
      {"smiles": "CCOC(=O)c1cnn(CC(C)O)c1NC(=O)NCc1cccc(F)c1", "note": "(stereo unspecified)", "growth": "90.5%"},
      {"smiles": "OCCN1CCN(c2cc(-c3cccc(OC(F)(F)F)c3)nc3ccc(N4CCCC4)cc23)CC1", "growth": "62.8%"},
      {"smiles": "O=C1C(=O)c2c(nc3ncccn23)-c2ccccc21", "growth": "-51% (active)"},
      {"smiles": "CC(=O)c1cccc(O)c1", "growth": "100%"},
      {"smiles": "CCC(c1ccc(O)cc1)C(CC)c1ccc(O)c(F)c1", "note": "(stereo unspecified)", "growth": "56.1%"},
      {"smiles": "Cc1ccc2c(O)c(O)cc(NC(C)CCCN)c2n1", "note": "(stereo unspecified)", "growth": "28.3%"},
      {"smiles": "NC(N)=N/N=C(/c1ccccc1)c1ccccc1F", "growth": "-47% (active)"},
      {"smiles": "Nc1nc(Nc2ccc(Cl)cc2)nn1S(=O)(=O)c1ccc(-c2ccc(F)cc2)cc1", "growth": "110%"},
      {"smiles": "COc1ccc(/C=N\\N2CCOCC2)cc1OC1CCCC1", "growth": "104%"},
      {"smiles": "C=C(CN1CC=CCC1)[C@@H]1CC[C@]2(C(=O)OC)CC[C@]3(C)[C@H](CC[C@@H]4[C@@]5(C)CC[C@H](OC(C)=O)C(C)(C)[C@@H]5CC[C@]43C)[C@@H]12", "growth": "49.6%"},
      {"smiles": "C/C=C(/C)C(=O)OC1C=C(CO)C(=O)C(OC(=O)C(C)(O)C(C)Cl)C1C(C)C", "note": "(stereo unspecified)", "growth": "-25.3% (active)"},
      {"smiles": "CCC(CCCN1C(=O)c2ccccc2C1=O)Nc1cc(OC)cc2c(C)ccnc12", "note": "(stereo unspecified)", "growth": "87.4%"},
      {"smiles": "ClC1=C(Cl)C(=C2C(Cl)=C(Cl)C(Cl)=C2Cl)C(Cl)=C1Cl", "growth": "77.7%"},
      {"smiles": "CCOC(=O)c1c(C)nc2ccccc2c1/C=C/c1ccc(F)cc1", "growth": "85.7%"},
      {"smiles": "CC(=O)Cc1ccccn1", "growth": "85.4%"},
      {"smiles": "C#CCOc1cccc(Nc2ncnc3ccc(NC(=O)C=C)cc23)c1", "growth": "29.3%"},
      {"smiles": "COc1cc(/C=C/C(=O)/C=C(O)/C=C/c2ccc(OC(=O)C34CC5CC(CC(C5)C3)C4)c(OC)c2)ccc1OC(=O)C12CC3CC(CC(C3)C1)C2", "growth": "104%"},
      {"smiles": "CC[C@@H]1NC(=O)[C@H]([C@H](O)[C@H](C)C/C=C/c2ccc(CN3C(=O)C(C)=C(C)C3=O)cc2)N(C)C(=O)[C@H](C(C)C)N(C)C(=O)[C@H](CC(C)C)N(C)C(=O)[C@H](CC(C)C)N(C)C(=O)[C@@H](C)NC(=O)[C@H](C)NC(=O)[C@H](CC(C)C)N(C)C(=O)[C@H](C(C)C)NC(=O)[C@H](CC(C)C)N(C)C(=O)CN(C)C1=O", "growth": "81.2%"},
      {"smiles": "NC(=Nc1ccccc1)SCCCCSC(N)=Nc1ccccc1", "growth": "79.5%"},
      {"smiles": "O=C(c1ccc(F)c(Cl)c1)N1c2ccccc2Sc2ccccc21", "growth": "30.8%"},
      {"smiles": "COc1ccc(Oc2nc(Nc3ccc(N4CCCCC4)nc3)ncc2NC(=O)c2cc(OC)cc(OC)c2)cc1", "growth": "0.492% (active)"},
      {"smiles": "CC1(C)c2ccccc2C(=O)C1(Br)Cc1ccccc1", "note": "(stereo unspecified)", "growth": "9.51% (active)"},
      {"smiles": "Cn1c(=O)c2nc(SCc3ccccc3)n(C)c2n(C)c1=O", "growth": "92.3%"}
    ]}
  ]
}
